This passage reports % ACh max response results from PubChem BioAssay AID743100 (Vanderbilt Specialized Chemistry Center, 2013).

Calls of active or inactive are those of the source.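 Rule for the calls: active = calcium response above 60% of the acetylcholine maximum at human M5, as a positive modulator; inactive = the rest.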

The assay deals with Muscarinic acetylcholine receptor M5 (Homo sapiens) (UniProt P08912). The assay is described as follows: potentiators of ACh response at human M5 – cell-based, single concentration, CHO-K1 hM5, calcium flux (AID 743100). Conditions: CHO-K1 hM5, Fluo-4 calcium flux, ACh EC20, active compounds read high; at 10 µM unless noted.
Chain of Muscarinic acetylcholine receptor M5 (Homo sapiens) (P08912 whole entry, looked up): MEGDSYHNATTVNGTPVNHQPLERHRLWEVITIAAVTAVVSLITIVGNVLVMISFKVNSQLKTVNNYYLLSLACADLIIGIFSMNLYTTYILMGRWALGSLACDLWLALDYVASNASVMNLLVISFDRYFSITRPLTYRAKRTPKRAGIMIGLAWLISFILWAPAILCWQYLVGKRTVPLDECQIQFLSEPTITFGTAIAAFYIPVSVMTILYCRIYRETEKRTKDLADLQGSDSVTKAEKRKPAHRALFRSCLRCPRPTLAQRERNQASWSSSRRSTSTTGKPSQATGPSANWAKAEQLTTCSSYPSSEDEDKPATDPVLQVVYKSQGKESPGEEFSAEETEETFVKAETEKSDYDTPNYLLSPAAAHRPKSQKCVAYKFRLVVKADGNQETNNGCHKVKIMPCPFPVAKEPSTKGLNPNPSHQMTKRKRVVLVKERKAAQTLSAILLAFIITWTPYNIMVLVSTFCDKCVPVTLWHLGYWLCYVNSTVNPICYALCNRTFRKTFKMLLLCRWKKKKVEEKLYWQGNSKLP
For the molecule `CCN(C(=O)C1CCN(S(=O)(=O)c2ccc(-n3cccn3)cc2)CC1)[C@H](C)c1ccccc1`, the % ACh max response was 97.5% (active).

For `CCN(Cc1ccccc1)C(=O)C1CCN(S(=O)(=O)c2ccc3cn[nH]c3c2)CC1`, the % ACh max response was 83.1% [at 30 µM] (active).

With `CCN(Cc1ccc(OC(F)(F)F)cc1)C(=O)C1CCN(S(=O)(=O)c2ccc3cn[nH]c3c2)CC1`, the % ACh max response is 40.8% (inactive). Under `CCN(Cc1ccccc1)C(=O)C1CCN(S(=O)(=O)Cc2cccc(C(F)(F)F)c2)CC1` stands 25.5% [at 30 µM] (inactive); under `CCN(Cc1ccccc1)C(=O)C1CCN(S(=O)(=O)c2ccc(N3CCOCC3)nc2)CC1`, 70% [at 30 µM] (active).

As for `CCN(Cc1cc(F)ccc1F)C(=O)C1CCN(S(=O)(=O)c2ccc3cn[nH]c3c2)CC1`, the % ACh max response was 57.2% (inactive). With `CCN([C@H](C)c1ccccc1)S(=O)(=O)C1CCN(S(=O)(=O)c2ccc3cn[nH]c3c2)CC1`, the % ACh max response was 19.4% (inactive). Next, `CCN(Cc1ccccc1)C(=O)C1CCN(S(=O)(=O)c2ccc3cn(C)nc3c2)CC1`: 64.9% (active); `CC1c2ccccc2CCN1C(=O)C1CCN(S(=O)(=O)c2ccc3[nH]ncc3c2)CC1` (stereo not drawn): 40.4% (inactive); `CCN(Cc1ccccc1)C(=O)C1CCN(S(=O)(=O)c2ccccc2)CC1`: 71.5% [at 30 µM] (active). Next, `CCN(Cc1ccccc1)C(=O)C1CCN(S(=O)(=O)c2cccc(C#N)c2)CC1`: 61% [at 30 µM] (active).

Turning to `CCN(Cc1ccc(C#N)cc1)C(=O)C1CCN(S(=O)(=O)c2ccc3cn[nH]c3c2)CC1`, the % ACh max response is 8.37% (inactive). Under `CCN(CC1CCN(S(=O)(=O)c2ccc3cn[nH]c3c2)CC1)C(=O)c1ccccc1` stands 13.7% (inactive); under `CCN(Cc1ccccc1Cl)C(=O)C1CCN(S(=O)(=O)c2ccc3cn[nH]c3c2)CC1`, 90.7% (active).

`CCN(Cc1ccccc1)C(=O)C1CCN(S(=O)(=O)C(C)C)CC1`: the % ACh max response is 20.8% [at 30 µM] (inactive). For the molecule `CC(=O)N(Cc1ccccc1)CC1CCN(S(=O)(=O)c2ccc3cn[nH]c3c2)CC1`, the % ACh max response was 11.4% (inactive). On to `COc1cccc(S(=O)(=O)N2CCC(CN(Cc3ccccc3)C(C)=O)CC2)c1`, for which the % ACh max response is 12.7% (inactive). Under `CCN(Cc1ccccc1)C(=O)C1CCN(S(=O)(=O)c2cccc(C)c2)CC1` stands 63.8% [at 30 µM] (active); under `CC(=O)N(Cc1ccccc1)CC1CCN(S(=O)(=O)c2ccc(OC(F)(F)F)cc2)CC1`, 6.72% (inactive). For the molecule `COc1ccc(S(=O)(=O)N2CCC(CN(Cc3ccccc3)C(C)=O)CC2)cc1`, the % ACh max response is 11.8% (inactive). Turning to `CCN(Cc1ccccc1)C(=O)C1CCN(S(=O)(=O)c2ccc(C(C)=O)cc2)CC1`, the % ACh max response was 58.4% [at 30 µM] (inactive). Consider `CCN(Cc1ccccc1)C(=O)C1CCN(S(=O)(=O)c2ccc(Cl)nc2)CC1`, for which the % ACh max response was 50.1% [at 30 µM] (inactive). With `CCN([C@H](C)c1ccccc1)S(=O)(=O)C1CCN(C(=O)c2ccc3[nH]ncc3c2)CC1`, the % ACh max response was 26.9% (inactive). `CCN(Cc1ccc(-c2ccccc2)cc1)C(=O)C1CCN(S(=O)(=O)c2ccc3cn[nH]c3c2)CC1`: the % ACh max response was 24.8% (inactive). With `CCN(Cc1ccccc1C(F)(F)F)C(=O)C1CCN(S(=O)(=O)c2ccc(-n3cccn3)cc2)CC1`, the % ACh max response is 81.9% (active). Turning to `CCN(Cc1ccccc1)C(=O)C1CCN(S(=O)(=O)Cc2ccccc2Br)CC1`, the % ACh max response is 5.25% [at 30 µM] (inactive). Consider `CCN(Cc1ccccn1)C(=O)C1CCN(S(=O)(=O)c2ccc3cn[nH]c3c2)CC1`, for which the % ACh max response is 35.1% (inactive). As to `CCN(C(=O)C1CCN(S(=O)(=O)N(C)C)CC1)[C@H](C)c1ccccc1`, the % ACh max response was 29.1% (inactive). `CCc1ccc(S(=O)(=O)N2CCC(C(=O)N(CC)Cc3ccccc3)CC2)cc1`: the % ACh max response is 64.3% [at 30 µM] (active). On to `CCN(Cc1ccccc1)C(=O)C1CCN(S(=O)(=O)c2cccc(C(F)(F)F)c2)CC1`, for which the % ACh max response was 63.9% [at 30 µM] (active).

In the case of `CCN(C(=O)C1CCN(S(=O)(=O)c2ccc3c(c2)CCO3)CC1)[C@H](C)c1ccccc1`, the % ACh max response is 97.5% (active).

`CCN(Cc1ccccc1C(F)(F)F)C(=O)C1CCN(S(=O)(=O)c2ccc3occc3c2)CC1`: the % ACh max response is 84.8% (active). `CCN(Cc1ccccc1)C(=O)C1CCN(S(=O)(=O)c2ccc(OC)c(OC)c2)CC1`: the % ACh max response is 56% [at 30 µM] (inactive).
